Bioassay records (PubChem)
PfHsp40 yeast = compounds rescuing yeast from Plasmodium falciparum HSP40 toxicity; S. cerevisiae expressing PfHsp40, growth rescue, ATP luminescence; growth rescue, % at 12.5 µM; 0.68% of 340,000 active; in the data active means growth rescue above about 28%, passing the limit was not always enough; inconclusive means no clear call, values can overlap the other calls;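 further: yeast W303a lacking pdr1 and pdr3 grown in galactose medium; growth measured after three days at 30 °C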
BoNT-A LC inh2 = blocks Botulinum neurotoxin A light chain protease | multiplex microsphere protease substrate cleavage, flow cytometry | inhibition, % at 10 µM | 0.17% of 360,000 active | AID 588499
Bead autofluor = counter-screen for toxin protease inhibitors: compound fluorescence. compound autofluorescence counterscreen, microsphere flow cytometry; hits give high values. 3.1% of 360,000 active. fluorescence intensity (concentration not given with the values); in the data active means fluorescence intensity above about 16000; inconclusive means no clear call, values can overlap the other calls
Anthrax LF inh2 = blocks Bacillus anthracis lethal factor protease. P15917. multiplex microsphere protease cleavage assay, LF. inhibition, % at 10 µM. 0.12% of 360,000 active
Target sequence (P15917 whole entry, looked up): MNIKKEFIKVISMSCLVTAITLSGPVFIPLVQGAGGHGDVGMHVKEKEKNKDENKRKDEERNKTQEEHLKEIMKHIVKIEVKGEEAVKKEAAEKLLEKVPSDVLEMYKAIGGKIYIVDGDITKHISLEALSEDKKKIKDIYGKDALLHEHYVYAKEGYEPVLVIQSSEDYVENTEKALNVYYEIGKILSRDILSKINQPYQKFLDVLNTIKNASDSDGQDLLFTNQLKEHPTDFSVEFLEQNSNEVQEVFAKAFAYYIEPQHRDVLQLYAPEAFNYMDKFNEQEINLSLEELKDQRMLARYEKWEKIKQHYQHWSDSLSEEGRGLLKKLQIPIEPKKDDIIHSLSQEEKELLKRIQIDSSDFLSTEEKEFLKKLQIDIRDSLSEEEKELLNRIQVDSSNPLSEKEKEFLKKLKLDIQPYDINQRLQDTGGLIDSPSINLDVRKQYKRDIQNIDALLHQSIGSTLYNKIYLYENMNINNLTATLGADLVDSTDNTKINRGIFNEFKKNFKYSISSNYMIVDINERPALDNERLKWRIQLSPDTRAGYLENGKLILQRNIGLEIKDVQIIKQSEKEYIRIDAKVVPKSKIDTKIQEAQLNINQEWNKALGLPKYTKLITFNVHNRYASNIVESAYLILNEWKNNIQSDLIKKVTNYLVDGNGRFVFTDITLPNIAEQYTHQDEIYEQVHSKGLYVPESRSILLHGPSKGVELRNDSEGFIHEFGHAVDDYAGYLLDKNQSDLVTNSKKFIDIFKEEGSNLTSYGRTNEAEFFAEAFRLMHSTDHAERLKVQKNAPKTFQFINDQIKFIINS
BoNT F protease = blocks Botulinum neurotoxin F light chain protease | Multiplex microsphere protease cleavage assay, flow cytometry | inhibition, % at 10 µM | 0.22% of 360,000 active; in the data active means inhibition above about 35%, passing the limit was not always enough; inconclusive means no clear call, values can overlap the other calls
MazEF act = increases E. coli MazEF RNase cleavage of RNA; activation, % at 20 µM; 0.32% of 350,000 active; FAM/BHQ RNA-DNA oligo cleavage fluorescence, 5 h; in the data active means activation above about 50%
A number is an active result; i = inactive; ? = inconclusive; nt = not tested or not shown. This is a sample that favours compounds with a hit; in the whole collection about 4.3% have one here. Unless noted, no stated cut-off is given here; in the data, active means inhibition above about 30%; inconclusive means no clear call, values can overlap the other calls; inactive means below that.

SMILES	PfHsp40 yeast	BoNT-A LC inh2	Bead autofluor	Anthrax LF inh2	BoNT F protease	MazEF act
CCS(=O)(=O)n1nc(-c2ccco2)nc1SC	i	i	i	i	i	i
CC(NC(=O)C(Cc1ccccc1)NC(=O)c1ccccc1)C(=O)O (stereo not drawn)	i	?	22982	i	i	i
CNC(=S)N/N=C(\C)c1ccc(N2CCOCC2)cc1	203	i	i	i	i	i
Cc1cc(S(=O)(=O)N2CCCCC2CCNC(=O)C(=O)NCC2CCCO2)ccc1F (stereo not drawn)	i	i	i	i	i	i
COC(=O)c1cc(NS(=O)(=O)c2ccc(N3CCC(C)CC3)c([N+](=O)[O-])c2)cc(C(=O)OC)c1	i	i	i	i	i	i
O=C(NCCCO)C12CC3CC(CC(C3)C1)C2	i	i	i	i	i	i
CCCN(CC(=O)Nc1ccccc1C)C(=O)Cc1cccs1	i	i	i	i	i	i
CC1C=CC=CC=CC=CC=CC=CC=CC(OC2OC(C)C(O)C(N)C2O)CC2OC(O)(CC(O)CC(O)C(O)CCC(O)CC(O)CC(=O)OC(C)C(C)C1O)CC(O)C2C(=O)O (stereo not drawn)	i	i	i	i	i	i
Cc1ccc(-c2nc(SCC(=O)Nc3cc(C)on3)c3c(=O)n(C)c(=O)n(C)c3n2)cc1	i	i	i	i	i	i
COc1ccc(/C=N/NC(=O)CSc2ccccc2)cc1OC	i	i	i	i	i	i
Cc1nn(-c2ccccc2)c(N2CCCC2)c1/C=N/NC(=O)c1ccccc1O	i	i	i	i	i	i
Cc1ccc(CNC(=O)C2CCN(S(=O)(=O)c3ccc(Br)s3)CC2)cc1	i	i	i	i	i	i
CCNc1cc(Cl)nc(SC)n1	i	i	i	i	i	i
O=C(NNC(=S)Nc1ccccc1)c1ccco1	i	?	22369	i	i	i
CC(C)c1nc(SCC(=O)Nc2ccc(N3CCOCC3)cc2)c2ccccc2n1	25	i	i	i	i	i
Cc1ccc(C(C(=O)NC(C)(C)C)N(CC2CCCO2)C(=O)Cn2nnc(-c3ccc(C)o3)n2)cc1 (stereo not drawn)	i	?	16426	i	i	i
Cc1nn(-c2ccccc2)c(C)c1/C=N/NC(=O)c1ccccc1O	i	i	i	i	88	i
O=C(c1ccncc1)N1CCN(C(=O)c2ccncc2)CC1	i	i	22332	i	i	i
Cc1nc2ccccc2c(=O)n1NC(=O)c1ccc(Cl)cc1	i	i	i	i	i	i
CSc1ccc(CN2CCN(S(=O)(=O)Cc3ccccc3)CC2)cc1	i	i	27972	i	i	i
Cc1cc(=O)n2c(ccc3ccccc32)c1C#N	i	i	i	i	i	i
COC(=O)c1nnn(-c2cc(Cl)cc(Cl)c2)c1C(=O)OC	i	i	i	i	?	i
CCOC(=O)c1sc2nc(C)nc(NCc3ccc(F)cc3)c2c1C	i	i	i	i	i	i
Cc1nn(CC(=O)NCCCN2C(C)CCCC2C)c(=O)c2cc3occc3n12 (stereo not drawn)	i	i	i	i	i	i
Cc1csc(SCC(=O)NC(C)c2ccc(F)cc2)n1 (stereo not drawn)	i	i	i	i	i	i
SMILES	PfHsp40 yeast	BoNT-A LC inh2	Bead autofluor	Anthrax LF inh2	BoNT F protease	MazEF act
CCCC(=O)c1c(NC)cc(C)oc1=O	i	?	21049	i	i	i
COc1ccc(-c2cc(C(=O)N(C)Cc3nc4ccccc4c(=O)[nH]3)c3ccccc3n2)cc1OC	i	i	i	i	i	i
C=CCn1c(SCC(=O)N2CCCCCC2)nc2ccccc2c1=O	i	i	i	i	i	i
O=C(O)CN1C(=O)CSc2ccccc21	i	i	i	i	i	i
CCc1nnc(NC(=O)C2CCCCC2)s1	i	i	22291	i	i	i
COc1cc(C2=NOC(C(=O)Nc3ccc(C)cc3)C2)cc(OC)c1OC (stereo not drawn)	i	i	19324	i	i	i
COc1ccc(NC(=O)C2CC(c3cc(OC)c(OC)c(OC)c3)=NO2)cc1OC (stereo not drawn)	i	i	21486	i	i	i
CC1CCCN(Cc2c(C(=O)N3CCc4ccccc4C3)nc3ccc(Cl)cn23)C1 (stereo not drawn)	55	i	i	i	i	i
Cc1ccnc(SCC(=O)N2CCN(c3cccc(Cl)c3)CC2)n1	i	i	i	i	i	i
Clc1ccc(N2COC3c4cccc5cccc(c45)C32)cc1 (stereo not drawn)	i	i	22405	i	i	i
Nc1nc(-c2ccc(-c3ccccc3)cc2)cs1	i	i	i	i	i	i
O=C(CSc1nc2ccccc2c(=O)n1NC(=O)c1ccccc1)c1ccccc1	i	i	22548	i	i	i
C=CCn1c(CCNC(=O)c2ccc(Cl)c(Cl)c2)nnc1SCCOc1ccc(OC)cc1	i	?	21454	i	i	i
